About 3,300 (0.97%) of roughly 340,000 compounds were called active. About 9% were inconclusive and are not listed. Calls come from the whole dose curve; as a rule, active = well fitted inhibition curve with a large enough effect; inconclusive = small, poorly fitted or top-dose-only effect, or effect the other way; inactive = flat fitted curve, though single readings scatter. The list shows a part of the results.
Assay: qHTS Assay for Modulators of miRNAs and/or Inhibitors of miR-21; note: nearly all actives have a fitted effect of over 55% in size
Settings: HeLa miR-21-FLuc reporter, luciferase luminescence, 48 h; actives lower the signal
Source text: MLSCN Grant: 1 R21 NS059478-01 Assay Provider: Qihong Huang, The Wistar Institute NCGC Assay Overview: MicroRNAs (miRNAs) are endogenously encoded small (~20-25 nucleotides), nonprotein-coding RNAs that are involved in post-transcriptional repression of target messenger RNAs (mRNAs) (Le and Hannon, 2004). Estimated to be involved in the regulation of 30% of all protein-coding mRNAs (Filipowicz et al., 2008), miRNAs play a significant role in many biological processes including cellular differentiation and tissue development (Ghildiyal and Zamore, 2009).
NCGC Assay Protocol Summary: Reagents: HeLa cells stably expressing firefly luciferase (FLuc) under the control of a CMV promoter (upstream) and a miR-21 binding sequence directly downstream of the gene. These cells endogenously express miR-21. Control compounds used were compound C3 (provided by collaborator), N6-phenyladenosine (MP Biomedicals, 0215379625), and DMSO. Assay Summary: 6uL of HeLa miR-21-FLuc cells in assay buffer (DMEM, Invitrogen #21063-029; 10% FBS, HyClone #SH30071.03) were dispensed at 2000cells/well (3.3 x 10^5 cells/mL) into Greiner solid-white TC-treated 1536-well plates using a Multidrop Combi (Thermo Fisher Scientific). Plates were incubated for one hour at 37 degree Celsius, 95% humidity, 5% CO2. These assay plates were then treated with 23nL of compound or DMSO using a Kalypsys pin tool, which allows for delivery of a 24-point titration of each compound to the assay plate, with a final compound concentration ranging from approximately 40uM to 5pM. Assay plates were then incubated for 48 hours. After incubation, plates were allowed to come to RT for one hour prior to delivery of 3uL of 3X luciferase detection reagent. After a 15 minute incubation to allow for cell lysis, luciferase activity was measured using a ViewLux CCD imager (PerkinElmer), with an average exposure time of 2-12 seconds. Keywords: NIH Roadmap, MLPCN, MLSMR, qHTS, miR-21, microRNA, firefly luciferase, FLuc.
Potency is the fitted concentration of half-maximal effect.

Potency, active:
CCc1ccccc1NC(=O)C(=O)c1cc(C)n(-c2ccccc2F)c1C 16.5 µM, CCOC(=O)c1c(C)oc2c1c(CN1CCN(CCO)CC1)c(O)c1ccccc12 10.4 µM, CCOC(=O)c1c(C)oc2c1c1c(c3ccccc32)OCN(CCCC(=O)O)C1 10.4 µM, CCOC(=O)c1c(C)oc2c1c(CN1CCN(C(=O)OCC)CC1)c(O)c1ccccc12 14.7 µM, CCOC(=O)c1c(C)oc2c1cc(O)c1ccccc12 5.21 µM, COc1ccccc1Nc1ncnc2c1oc1ccccc12 14.7 µM, c1ccc(Nc2ncnc3c2oc2ccccc23)cc1 7.36 µM, Oc1ccc(Nc2ncnc3c2oc2ccccc23)cc1 13.1 µM, Oc1cccc(Nc2ncnc3c2oc2ccccc23)c1 5.21 µM, c1ccc2c(c1)oc1c(Nc3ccc4c(c3)OCO4)ncnc12 1.65 µM, C=C1SC(=Nc2ccccc2Cl)N(C(=O)c2sc3ccccc3c2Cl)C1(C)C 13.1 µM, O=C(NC1=NCCS1)c1sc2cc(F)ccc2c1Cl 0.736 µM, O=C(Nc1ccon1)c1sc2cc(F)ccc2c1Cl 1.65 µM, CCCc1cc(C(=O)NCCc2ccccc2)no1 4.14 µM, CC(C)Cc1cc(C(=O)NCCc2ccccc2)no1 2.33 µM, CC(C)c1cc(C(=O)NCCc2ccccc2)no1 2.33 µM, Brc1ccc(C2=NC(Cc3ccccc3)CO2)cc1 (configuration not stated) 14.7 µM, OC(COc1ccc2ccccc2c1Cl)CN1CCOCC1 (configuration not stated) 10.4 µM, COc1ccc2oc(C(=O)c3ccccc3)c(N)c2c1 1.17 µM, Nc1c(C(=O)c2ccccc2)oc2ccc(Br)cc12 2.61 µM, COc1ccc(C(=O)c2oc3ccc(OC)cc3c2N)cc1 7.36 µM, CC1CN(C(=O)c2cccc(COc3ccc(Br)cc3)c2)CC(C)O1 (configuration not stated) 2.93 µM, Cc1cc(NC(=O)c2cccc(COc3ccc(Br)cc3)c2)no1 1.04 µM, COc1ccc(OCc2cccc(C(=O)Nc3ccc(CN4CCCCC4)cc3)c2)cc1 2.07 µM, COc1ccc(OCc2cccc(C(=O)N3CCCC3)c2)cc1 1.47 µM, CCOc1ccc(N=C(C)C2=C(O)c3ccccc3C2=O)cc1 1.17 µM, COc1ccccc1N1CCN(c2nc3ccccn3c(=O)c2C=O)CC1 18.5 µM, O=Cc1c(N2CCN(c3ccccc3)CC2)nc2ccccn2c1=O 16.5 µM, Cc1ccc(/C=C/C(=O)N2CCc3ccccc32)o1 2.93 µM, O=C(/C=C/c1ccc(Cl)cc1Cl)N1CCc2ccccc21 0.521 µM, O=c1c(-c2ccc(O)cc2)coc2cc(OC3OC(CO)C(O)C(O)C3O)cc(O)c12 (configuration not stated) 2.61 µM, CCN1CCN(c2cc3c(nn2)Oc2ccccc2N3C)CC1 7.36 µM, CCC(=O)Nc1ccc(N2CCC(C)CC2)cc1 18.5 µM, CC1CCN(c2ccc(NC(=O)c3ccc(Br)o3)cc2)CC1 0.656 µM, Nc1nc(CSc2ccccc2)nc(N2CCCCC2)n1 6.56 µM, Cc1c(Cl)cccc1Nc1nc(N)nc(CSc2ncccn2)n1 16.5 µM, Cc1ccccc1Nc1nc(N)nc(CSc2ccccc2)n1 0.656 µM, Cc1ccccc1Nc1nc(N)nc(CSc2ccc(F)cc2)n1 1.31 µM, CN1C(=O)/C(=C\c2cc(Br)cs2)c2ccccc21 16.5 µM, Cc1nn(-c2ccccc2)c(N)c1N=Nc1cccnc1 11.7 µM, Cc1nn(-c2ccccc2)c(N)c1N=Nc1ccc2ccccc2c1 4.65 µM, Cc1cccc(N=Nc2c(C)nn(-c3ccccc3)c2N)c1C 7.36 µM, Cc1snc2sc(C(=O)c3ccc(F)cc3)c(N)c12 5.21 µM, Cc1cccc(C)c1OCC(=O)Nc1cccc(C(=O)O)c1 1.85 µM, CC(=O)c1cccc(NC(=O)COC(=O)c2ccccc2C)c1 5.85 µM, CC(C)C(=O)Nc1ccc(C(=O)c2ccccc2)cc1 7.36 µM, O=C(Nc1ccccc1Cl)c1csc(-c2cccnc2)n1 13.1 µM, CC(C)C(=O)Nc1ccc(-c2csc(-c3ccccc3)n2)cc1 2.33 µM, CC(=O)Nc1ccc(-c2csc(-c3cccnc3)n2)cc1 1.17 µM, CC(C)C(=O)Nc1ccc(-c2nnc(-c3ccccc3)o2)cc1 0.261 µM, COC(=O)c1ccsc1NC(=O)CCc1ccccc1 7.36 µM, COc1ccc(-c2csc(-c3cccnc3)n2)cc1C 3.69 µM, c1cncc(-c2nc(-c3ccc4c(c3)OCO4)cs2)c1 1.65 µM, COc1ccc2cc(-c3csc(-c4cccnc4)n3)ccc2c1 3.29 µM, CN(C)c1ccc(N=Nc2ccc(S(N)(=O)=O)cc2)cc1 1.17 µM, CC(=O)c1ccc(N=Nc2ccc(N(C)C)cc2)cc1 0.293 µM, O=C(c1cc(-c2ccc(Br)cc2)on1)N1CCOCC1 0.585 µM, O=C(c1cc(-c2ccc(Br)cc2)on1)N1CCCCCC1 0.927 µM, c1ccc(-c2noc(-c3ccc4c(c3)OCO4)n2)cc1 0.293 µM, COc1cccc(-c2noc(-c3ccc4c(c3)OCO4)n2)c1 0.261 µM, COc1cc(/C=N/NC(=S)NC2CC3CCC2C3)ccc1O (configuration not stated) 7.36 µM, COc1ccc(/C=N/NC(=O)c2ccoc2C)cc1O 6.56 µM, c1cnc2c(SCc3ccc(-c4nnco4)cc3)cccc2c1 13.1 µM, c1ccc(-c2csc(Nc3ncccn3)n2)cc1 0.208 µM, COc1cc(NC(=O)c2c(OC)cccc2OC)ccc1NC(=O)c1cc2ccccc2o1 5.21 µM, CCC(C)c1ccc(OCc2ccc(C(=O)O)o2)cc1 (configuration not stated) 0.233 µM, Cc1ccc(N(CC(=O)Nc2ccc3c(c2)OCCO3)S(C)(=O)=O)cc1 10.4 µM, O=C(O)c1ccc(N/N=C/c2ccc(-c3cccc(Cl)c3)o2)cc1 0.927 µM, COc1cc(/C=C2/C(=O)ON=C2C)ccc1OCc1cccc(F)c1 10.4 µM, COc1cccc(COc2ccc3ccc(=O)oc3c2)c1 7.36 µM, COc1ccc(COc2ccc3ccc(=O)oc3c2)cc1 2.93 µM, O=C(O)c1ccc(N/N=C/c2ccc(-c3ccc(Br)cc3)o2)cc1 5.85 µM, c1ccc(SCc2nc(-c3ccccn3)no2)cc1 2.82 µM, Cc1ccc2nc(/C=C/c3cccc(F)c3)ccc2c1 0.521 µM, O=C(NC12CC3CC(CC(C3)C1)C2)N1CCN(C(=O)c2ccco2)CC1 16.5 µM, Nc1ccc(Nc2nc(-c3cc4ccccc4oc3=O)cs2)cc1 2.93 µM, CC(=O)c1ccc(NC(=O)c2ncn(-c3ccccc3)n2)cc1 5.85 µM, O=C(CSc1ccc(-c2ccccc2)nn1)c1cccs1 7.36 µM, O=C(Cc1noc2ccccc12)Nc1ccccn1 14.7 µM, CCNc1nc(N)nc(Oc2ccc(C(=O)OC)cc2)n1 8.26 µM, COc1cc(NC(=O)c2ccccc2Cl)ccc1NC(=O)c1ccco1 2.93 µM, CC1=NN(C(N)=S)C(=O)C1N=Nc1ccc(C)c(Br)c1 (configuration not stated) 1.47 µM, COc1ccccc1NC(=O)c1cc2ccccc2o1 2.93 µM, COc1cc(C=O)ccc1OCc1cccc(Br)c1 14.7 µM, Brc1ccc(-c2csc(NC3=NCCCCC3)n2)cc1 10.4 µM, Cc1c(C(=O)N2C[C@@H](C)O[C@@H](C)C2)oc2c(F)cccc12 13.1 µM, C=CCSc1ncc(C(=O)OCC)c(N)n1 16.5 µM, COc1ccc(-c2noc(CSc3ccccc3)n2)cc1OC 11.7 µM, CCOC(=O)Cc1c(C)nc2c(-c3ccccc3)cnn2c1C 16.5 µM, CCCc1cc(C(=O)NNC(=S)Nc2cccc(C)c2)cs1 3.69 µM, CCOc1cc(/C=N/O)ccc1OCc1ccccc1F 16.5 µM, O=C(NCc1cccnc1)c1cc(-c2ccccc2)on1 18.5 µM, N#Cc1ccccc1OCC(=O)Nc1ccc2c(c1)OCCCO2 2.61 µM, CCCCC(=O)Nc1ccc2c(c1)oc1ccccc12 2.33 µM, COc1ccc(-c2csc(N=C(N)N)n2)cc1 8.26 µM, Cc1cc(N)n2ncc(-c3cccc(Br)c3)c2n1 3.29 µM, O=C(/C=C\Nc1ccc2c(c1)OCO2)c1ccc(Cl)s1 0.464 µM, CCC(=O)Nc1cccc(NC(=S)NC(=O)c2cc3ccccc3o2)c1 0.585 µM, CCCCCC(=O)Nc1ccc2ccccc2c1 4.65 µM, Cc1nc(N)sc1-c1csc(Nc2ncccn2)n1 2.93 µM, CCCC(=O)Nc1ccc2c(c1)Cc1ccccc1-2 1.85 µM, Cc1cc(C)n2nc(SCC3COc4ccccc4O3)nc2n1 (configuration not stated) 16.5 µM, Cn1nnc2cc(C(=O)Nc3ccc4ccccc4c3)ccc21 0.585 µM, Cc1ccc(S(=O)(=O)/N=C(/NNC(=O)c2cccc(Cl)c2)c2ccccc2)cc1 1.85 µM, CCCCCNc1nc(-c2ccccc2)cs1 1.65 µM, COc1cccc2oc3ccc(C#CC4(N)CCCCC4)cc3c(=O)c12 7.36 µM, COc1ccc2nc(SCC(=O)C(C)(C)C)[nH]c2c1 6.56 µM

From PubChem BioAssay AID2289 (National Center for Advancing Translational Sciences (NCATS), 2010)
